Data reported in ChEMBL document CHEMBL1157539, “Thousands of chemical starting points for antimalarial lead identification” (Nature, 2010).

test system: Plasmodium falciparum; assay: GSK_TCMDC: Inhibition of Plasmodium falciparum Dd2 in whole red blood cells, using parasite LDH activity as an index of growth. Test compounds present at 2uM; format: functional

Structure (SMILES) | Inhibition
CNCc1ccc(CN(C)c2nc(N)c3cc(OC)c(OC)cc3n2)cc1.O=C(O)C(F)(F)F | 3%
O=C(NC1CCN(CCCOc2ccnc3cc(Cl)ccc23)C1)c1ccc(Br)cc1 (stereo not given) | 87%
O=C(Nc1ccc(Cl)cc1Cl)N[C@H]1CCN(CCCCCNC(=O)C2CC2c2ccc(Cl)c(Cl)c2)C1 (stereo not given in full) | 0%
O=C(CSc1nn(-c2ccccc2)c(=S)s1)c1c[nH]c2ccccc12 | 68%
CCc1c(CCNCCCCCCNCCc2ccc(OC)cc2)ccc(OC)c1OC.Cl | 0%
COc1ccc2ncc(Cl)c(CCN3CC[C@@H](CNCc4cc5c(cn4)OCS5)C3)c2n1.Cl | 31%
Fc1cccc(Nc2nc(NCc3ccc4ccsc4c3)nc(Nc3cccc(F)c3)n2)c1 | 11%
CCc1cccc(-n2c(=O)c3cccnc3n2CC(=O)NC2CCCC2)c1 | 13%
CCCN(CCC)CCOc1ccc(C(O)(C#CC(O)(c2ccc(OCCN(CCC)CCC)cc2)c2cccc(Cl)c2)c2cccc(Cl)c2)cc1 (stereo not given) | 98%
COc1ccccc1-n1ccnc1SCC(=O)Nc1cc(C(F)(F)F)ccc1Cl | 97%
O=C(NC1CCN(Cc2ccccc2)CC1)c1csc2nc(-c3ccc(Cl)cc3)cn12 | 14%
N#Cc1ccc(N2CCN(Cc3ccc(-c4ccc(-c5nc6cc(C(F)(F)F)ccc6[nH]5)cc4)cc3)CC2)nc1.O=C(O)C(F)(F)F | 90%
O=C(/C=C/c1ccc(C(F)(F)F)cc1)NCCCCCN1CCC(c2c[nH]c3ccccc23)CC1 | 22%
COCCn1c(Sc2ccc(C#N)c([N+](=O)[O-])c2)nnc1-c1ccc(N(C)C)cc1 | 66%
O=C(O)CCSSc1cccc[n+]1[O-] | 0%
COc1ccc(CCN(C)CCCCc2ccc(NC(=O)c3cccc4c(=O)c5cc(F)ccc5sc34)cc2)cc1OC | 49%
CCN1CCC(N(CCCCCCc2ccc(C(F)(F)F)cc2)C(=O)Cn2c(CCc3cccc(F)c3F)cc(=O)c3ccccc32)CC1.O=C(O)C(O)C(O)C(=O)O | 82%
CCN(Cc1ccc(-c2ccc(C(F)(F)F)cc2)cc1)C(=O)Cn1c(SCc2cccc(F)c2F)cc(=O)c2cc(CN3CCCCC3)ccc21.Cl | 50%
Cc1ccc(S(=O)(=O)Nc2ccc(Nc3nccc(Nc4cccc5[nH]ncc45)n3)cc2)cc1 | 5%
CC(=O)Nc1ncc(C(=O)Nc2ccc(-c3cccc(-c4nc5cc(F)ccc5[nH]4)c3)cc2)s1 | 85%

Structure (SMILES) | Inhibition
Cc1cccc2nc(-c3cccc(-c4cccc(NC(=O)c5cnn6cccnc56)c4)c3)[nH]c12 | 17%
N#Cc1ccc(-c2cnc3ccc(NCc4ccc(S(N)(=O)=O)cc4)nn23)cc1 | 100%
CC(=O)c1cccc(NC(=O)N2CCCN(CCCCCNC(=O)/C=C/c3ccc(Cl)c(Cl)c3)CC2)c1 | 0%
O=C(/C=C/c1ccc(Cl)c(Cl)c1)NCCCCCN1CCCC(C(=O)Nc2ccc(Cl)cc2)C1 (stereo not given) | 0%
Cc1cc(OCCCN2CCC(NS(=O)(=O)c3cc(Br)c(Cl)s3)CC2)c2ccccc2n1 | 39%
COC(=O)c1cc2cccc(NC[C@@H](C)NC[C@H](O)c3cccc(Cl)c3)c2[nH]1 | 99%
N#Cc1ccc2[nH]c(-c3ccccc3)nc2c1 | 1%
Br.CCOc1ccc(OCCCON2C(=N)N=C(N)NC2(C)C)cc1 | 94%
O=C(NCC1CCN(Cc2ccc(F)cc2)C1)c1cc(-c2cccc(C(F)(F)F)c2)cs1.O=C(O)C(F)(F)F (stereo not given) | 18%
N=C(N)NN=Cc1ccccc1OCc1ccccc1Cl | 30%
CC(NC(C)c1cccc(Cl)c1)C(=O)Nc1cc(C(F)(F)F)ccc1N1CCOCC1 (stereo not given) | 33%
COc1ccc(Cn2ncc3c4c(N)nc(N)nc4ccc32)cc1OC | 95%
CCN(CC)CCNC(=O)c1ccc(NC(=O)c2cn(-c3ccccc3)nc2-c2cccs2)cc1 | 94%
CCc1c[nH]c2c(N3CCCC3=O)cc(C(=O)N[C@@H](Cc3ccccc3)[C@H](O)CNC(C)(C)c3cccc(C(F)(F)F)c3)cc12.O=CO | 99%
CCN(CC)CCCC(C)Nc1c2ccccc2nc2c1ccc1ccccc12.Cl (stereo not given) | 34%
N#Cc1ccc(C(=O)Nc2ccc(Cl)c(N3CCN(CCc4ccccc4)CC3)c2)cc1.O=C(O)C(F)(F)F | 35%
COc1ccc2nccc([C@@H](O)CN3CCC(NC(=O)c4ccc(Oc5ccccc5)cc4)CC3)c2c1 | 13%
CN(CCCNCc1ccc2ccccc2c1)CCCNCc1ccc2ccccc2c1.Cl | 79%
COc1ccc2nccc([C@@H](O)CN3CCC(NCCOc4ccncc4)CC3)c2c1.O=C(O)C(=O)O | 0%
COc1ccc(N(c2nc(-c3cc(Cl)ccc3Cl)cs2)C2CCNC2)cc1.O=C(O)C(F)(F)F (stereo not given) | 9%

test system: HepG2; assay: GSK_TCMDC: Percent inhibition of human HepG2 cell line. Test compounds present at 10uM.; format: functional

Structure (SMILES) | Inhibition
CNCc1ccc(CN(C)c2nc(N)c3cc(OC)c(OC)cc3n2)cc1.O=C(O)C(F)(F)F | 12%
O=C(NC1CCN(CCCOc2ccnc3cc(Cl)ccc23)C1)c1ccc(Br)cc1 (stereo not given) | 21%
O=C(Nc1ccc(Cl)cc1Cl)N[C@H]1CCN(CCCCCNC(=O)C2CC2c2ccc(Cl)c(Cl)c2)C1 (stereo not given in full) | 37%
O=C(CSc1nn(-c2ccccc2)c(=S)s1)c1c[nH]c2ccccc12 | 0%
CCc1c(CCNCCCCCCNCCc2ccc(OC)cc2)ccc(OC)c1OC.Cl | 16%
COc1ccc2ncc(Cl)c(CCN3CC[C@@H](CNCc4cc5c(cn4)OCS5)C3)c2n1.Cl | 22%
Fc1cccc(Nc2nc(NCc3ccc4ccsc4c3)nc(Nc3cccc(F)c3)n2)c1 | 0%
CCc1cccc(-n2c(=O)c3cccnc3n2CC(=O)NC2CCCC2)c1 | 2%
CCCN(CCC)CCOc1ccc(C(O)(C#CC(O)(c2ccc(OCCN(CCC)CCC)cc2)c2cccc(Cl)c2)c2cccc(Cl)c2)cc1 (stereo not given) | 100%
COc1ccccc1-n1ccnc1SCC(=O)Nc1cc(C(F)(F)F)ccc1Cl | 0%
O=C(NC1CCN(Cc2ccccc2)CC1)c1csc2nc(-c3ccc(Cl)cc3)cn12 | 19%
N#Cc1ccc(N2CCN(Cc3ccc(-c4ccc(-c5nc6cc(C(F)(F)F)ccc6[nH]5)cc4)cc3)CC2)nc1.O=C(O)C(F)(F)F | 19%
O=C(/C=C/c1ccc(C(F)(F)F)cc1)NCCCCCN1CCC(c2c[nH]c3ccccc23)CC1 | 96%
COCCn1c(Sc2ccc(C#N)c([N+](=O)[O-])c2)nnc1-c1ccc(N(C)C)cc1 | 2%
O=C(O)CCSSc1cccc[n+]1[O-] | 100%
COc1ccc(CCN(C)CCCCc2ccc(NC(=O)c3cccc4c(=O)c5cc(F)ccc5sc34)cc2)cc1OC | 98%
CCN1CCC(N(CCCCCCc2ccc(C(F)(F)F)cc2)C(=O)Cn2c(CCc3cccc(F)c3F)cc(=O)c3ccccc32)CC1.O=C(O)C(O)C(O)C(=O)O | 32%
CCN(Cc1ccc(-c2ccc(C(F)(F)F)cc2)cc1)C(=O)Cn1c(SCc2cccc(F)c2F)cc(=O)c2cc(CN3CCCCC3)ccc21.Cl | 95%
Cc1ccc(S(=O)(=O)Nc2ccc(Nc3nccc(Nc4cccc5[nH]ncc45)n3)cc2)cc1 | 57%
CC(=O)Nc1ncc(C(=O)Nc2ccc(-c3cccc(-c4nc5cc(F)ccc5[nH]4)c3)cc2)s1 | 47%

Structure (SMILES) | Inhibition
Cc1cccc2nc(-c3cccc(-c4cccc(NC(=O)c5cnn6cccnc56)c4)c3)[nH]c12 | 14%
N#Cc1ccc(-c2cnc3ccc(NCc4ccc(S(N)(=O)=O)cc4)nn23)cc1 | 7%
CC(=O)c1cccc(NC(=O)N2CCCN(CCCCCNC(=O)/C=C/c3ccc(Cl)c(Cl)c3)CC2)c1 | 13%
O=C(/C=C/c1ccc(Cl)c(Cl)c1)NCCCCCN1CCCC(C(=O)Nc2ccc(Cl)cc2)C1 (stereo not given) | 35%
Cc1cc(OCCCN2CCC(NS(=O)(=O)c3cc(Br)c(Cl)s3)CC2)c2ccccc2n1 | 5%
COC(=O)c1cc2cccc(NC[C@@H](C)NC[C@H](O)c3cccc(Cl)c3)c2[nH]1 | 0%
N#Cc1ccc2[nH]c(-c3ccccc3)nc2c1 | 7%
Br.CCOc1ccc(OCCCON2C(=N)N=C(N)NC2(C)C)cc1 | 63%
O=C(NCC1CCN(Cc2ccc(F)cc2)C1)c1cc(-c2cccc(C(F)(F)F)c2)cs1.O=C(O)C(F)(F)F (stereo not given) | 38%
N=C(N)NN=Cc1ccccc1OCc1ccccc1Cl | 14%
CC(NC(C)c1cccc(Cl)c1)C(=O)Nc1cc(C(F)(F)F)ccc1N1CCOCC1 (stereo not given) | 30%
COc1ccc(Cn2ncc3c4c(N)nc(N)nc4ccc32)cc1OC | 68%
CCN(CC)CCNC(=O)c1ccc(NC(=O)c2cn(-c3ccccc3)nc2-c2cccs2)cc1 | 30%
CCc1c[nH]c2c(N3CCCC3=O)cc(C(=O)N[C@@H](Cc3ccccc3)[C@H](O)CNC(C)(C)c3cccc(C(F)(F)F)c3)cc12.O=CO | 10%
CCN(CC)CCCC(C)Nc1c2ccccc2nc2c1ccc1ccccc12.Cl (stereo not given) | 18%
N#Cc1ccc(C(=O)Nc2ccc(Cl)c(N3CCN(CCc4ccccc4)CC3)c2)cc1.O=C(O)C(F)(F)F | 5%
COc1ccc2nccc([C@@H](O)CN3CCC(NC(=O)c4ccc(Oc5ccccc5)cc4)CC3)c2c1 | 39%
CN(CCCNCc1ccc2ccccc2c1)CCCNCc1ccc2ccccc2c1.Cl | 100%
COc1ccc2nccc([C@@H](O)CN3CCC(NCCOc4ccncc4)CC3)c2c1.O=C(O)C(=O)O | 11%
COc1ccc(N(c2nc(-c3cc(Cl)ccc3Cl)cs2)C2CCNC2)cc1.O=C(O)C(F)(F)F (stereo not given) | 21%
